From PubChem
Rows were chosen to be rich in hits. Some 3.4% of all compounds tested hit in one or more screens of this group.
EWS-Fli inh – inhibitors of EWS/Fli oncoprotein transcriptional activity | inhibition, % at 12.6 µM | actives 0.67% (n = 350,000) | A673 NR0B1-luciferase reporter, viability-normalised;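 active = mean inhibition of at least 50% after viability correction, with every replicate also passing that limit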;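 note: firefly luciferase signal divided by Alamar Blue viability fluorescence both relative to DMSO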
PAX8 inh HTS – lowers PAX8-driven luciferase in RMG-I cells | inhibition, % at 12.6 µM | RMG-I TPO-luciferase reporter, SteadyGlo, 24 h | actives 1.2% (n = 360,000);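 active = mean replicate inhibition at least 60% with every replicate also reaching 60%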;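 note: luciferase light reporting Pax8 driven TPO promoter activity; plate controls were median of neutral control wells for no effect and mitoxantrone controls for full effect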
LGR2 inh – inhibitors of bursicon-induced Drosophila LGR2 receptor cAMP signaling; HEK293 LGR2, CRE-luciferase, bursicon-stimulated, 4 h; inhibition, % at 9.99 µM; actives 0.35% (n = 380,000); AID 720647;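 active = drop in luminescence signal, shown as inhibition above about 50% in the replicate tests, limit read from the data, passing the limit was not always enough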;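 note: agonist challenge used bursicon conditioned medium at about half maximal strength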
rRNA inh HTS – inhibitors of bacterial rRNA selective over humanized ribosomes; E. coli WT GFP vs humanized-ribosome RFP mutants, fluorescence, 24 h; active compounds read low; DMSO median 0, no signal -100; GFP signal change (wild-type ribosome), % (test concentration not listed); actives 1.6% (n = 350,000);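 active = significant combined selectivity score with lowered wild-type GFP, culture density cut under 30%, mutant RFP and density less affected; inactive = any of these conditions unmet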
SIRT5 inh – inhibitors of human sirtuin-5 desuccinylase; Q9NXA8; Purified SirT5, succinyl-peptide AMC, trypsin-coupled fluorescence; inhibition, % at 15 µM; actives 1.1% (n = 330,000); AID 652115; in the data active = inhibition above about 15%
Target sequence (Q9NXA8 whole entry, looked up): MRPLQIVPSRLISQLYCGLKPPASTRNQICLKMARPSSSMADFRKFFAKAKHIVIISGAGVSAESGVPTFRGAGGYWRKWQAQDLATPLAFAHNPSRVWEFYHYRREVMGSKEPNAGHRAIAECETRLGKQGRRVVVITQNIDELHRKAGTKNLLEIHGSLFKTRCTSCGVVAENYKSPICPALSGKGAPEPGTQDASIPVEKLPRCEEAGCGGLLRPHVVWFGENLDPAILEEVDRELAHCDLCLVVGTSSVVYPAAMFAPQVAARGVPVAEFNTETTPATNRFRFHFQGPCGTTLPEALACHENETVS
PGC1a acetyl inh – modulators of PGC1a acetylation; AID 651687; actives 0.17% (n = 350,000); U2OS PGC1a acetylation, AlphaScreen anti-acetyl-lysine; with virally co-expressed GCN5 acetyltransferase; inhibition, % at 15.6 µM;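 active = every replicate shows inhibition of at least 40%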;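 note: 0% = neutral control wells and 100% = positive control wells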
Starred values were filed as active, the others as inactive; nt = not tested or not shown.

SMILES	EWS-Fli inh	PAX8 inh HTS	LGR2 inh	rRNA inh HTS	SIRT5 inh	PGC1a acetyl inh
COc1ccc2c3c(n(C)c2c1)[C@H](CO)NCC31CCN(CC2CC2)CC1	-7.5	nt	-2.7	6.4	3.5	nt
O=C(Nc1ccc(F)cc1)N[C@@H]1CC[C@@H](CCNC(=O)c2ccccc2F)O[C@@H]1CO	-0.3	nt	4.6	-0.8	-3.1	-0.1
O=C(Oc1cccc(C(=S)N2CCOCC2)c1)c1ccc([N+](=O)[O-])cc1[N+](=O)[O-]	7.0	-8.1	11.0	-12.6	101.4*	nt
CNC[C@@H]1Oc2ccc(NC(=O)CCCN(C)C)cc2CC(=O)N([C@@H](C)CO)C[C@H]1C	6.4	24.2	nt	8.0	-0.1	6.3
CNC(=O)C[C@@H]1CC[C@@H]2[C@H](COc3ccc(NC(=O)NCc4ccccc4)cc3C(=O)N2C)O1	-5.8	-19.2	20.8	1.6	nt	-4.6
CC(C)C#Cc1cnc2c(c1)C(=O)N([C@@H](C)CO)C[C@@H](C)[C@@H](CN(C)Cc1ccccc1)O2	-4.7	nt	-62.9	-0.9	-2.7	-4.6
Cc1cc(C)nc(SCc2ccc(C(=O)N/N=C/c3cccc(O)c3O)cc2)n1	nt	67.5*	10.9	nt	nt	nt
COc1ccc2c3c(n(C)c2c1)[C@@H](CO)N(C(=O)CN1CCOCC1)CC31CCN(C)CC1	nt	nt	nt	7.1	nt	nt
CC(C)(C)c1ccc(SC2=C[C@@]3(O)CC[C@@H](O)[C@@](Sc4ccc(C(C)(C)C)cc4)(C2=O)[C@H]3O)cc1	30.9	85.0*	29.4	4.6	nt	nt
CCCCNc1nc(N)ncc1[N+](=O)[O-]	3.7	5.3	5.1	0.5	30.0*	nt
COc1cc2[nH]c(=S)nc(NCc3ccccc3)c2cc1OC	-1.9	-14.4	-10.1	-15.9*	-2.0	-5.1
CO[C@@H]1CN(C)C(=O)c2ccc(NC(=O)CC(F)(F)F)cc2OC[C@@H](C)N(C(=O)C2CC2)C[C@@H]1C	3.8	-12.9	9.3	1.3	-0.5	9.9
CCOC(=O)C1=CCN(S(=O)(=O)c2ccc(C)cc2)C1c1cccc(Br)c1 (stereo not given)	3.8	10.0	-3.5	-8.4	28.8*	-17.2
COc1ccc(CC(=O)Nc2cccc(-c3nnc(-c4ccc(C)cc4)o3)c2)cc1OC	-18.1	nt	94.2*	16.6	2.2	-6.5
CO[C@H]1CN(C)C(=O)c2ccc(NC(=O)c3cnccn3)cc2OC[C@@H](C)NC[C@H]1C	1.4	nt	8.2	4.3	nt	-3.6
C=CC(=O)N1C/C(=C/c2ccccc2)C(=O)/C(=C\c2ccccc2)C1	71.8*	79.9*	100.4*	-43.8*	nt	72.8*
CCCC#Cc1cnc2c(c1)C(=O)N([C@@H](C)CO)C[C@@H](C)[C@@H](CN(C)C(=O)CN1CCOCC1)O2	-7.0	nt	-15.7	4.3	-7.0	2.2
CCCNC(=O)Nc1ccc2c(c1)C(=O)N(C)C[C@H](OC)[C@H](C)CN(Cc1ccccc1)[C@@H](C)CO2	-7.7	nt	-3.8	-1.6	nt	-0.9
O=C(NC12CC3CC(CC(C3)C1)C2)N1CCN(c2ccccn2)CC1	2.9	nt	3.1	-18.8	3.1	-9.8
CO[C@H]1CN(C)C(=O)c2cc(NC(=O)c3cnccn3)ccc2OC[C@@H](C)N(CC2CC2)C[C@H]1C	-1.9	nt	-3.8	0.8	0.1	4.9
O=c1cc(CSc2nnnn2-c2ccc(O)cc2)nc2sccn12	-1.7	4.8	5.8	-1.9	38.3*	10.0
NC(N)=N/N=C/c1ccc(Cl)cc1Cl	4.9	-7.4	-1.9	-21.4	-0.3	-12.8
CCN(C[C@H]1N[C@@](C)(C(=O)OC)[C@H]2C(=O)N(Cc3ccccc3)C(=O)[C@@H]12)S(=O)(=O)c1ccc(C)cc1	-8.4	1.2	5.2	-21.4*	2.3	nt
Cc1ccc(-c2nnc(NCc3nc4ccccc4[nH]3)c3ccccc23)cc1S(=O)(=O)N1CCOCC1	nt	nt	nt	nt	nt	-10.9
O=C(COC(=O)c1cc(=O)[nH]c2ccccc12)Nc1ccc(Cl)c(S(=O)(=O)N2CCOCC2)c1	10.6	7.2	-20.9	-4.8	0.9	2.6
SMILES	EWS-Fli inh	PAX8 inh HTS	LGR2 inh	rRNA inh HTS	SIRT5 inh	PGC1a acetyl inh
O=C(O)CC1(CC(=O)NCc2ccc(-c3cccs3)cc2)CCCCC1	-3.6	-12.9	2.1	-19.5*	-3.6	4.0
C[C@@H]1CN([C@H](C)CO)C(=O)c2cc(NC(=O)c3ccncc3)ccc2O[C@@H]1CN(C)C(=O)Nc1ccc2c(c1)OCO2	-76.1	nt	10.9	4.9	19.8*	-9.4
Cc1ccc(C)c(NC(=O)CCC(=O)NNC(=S)Nc2ccccc2)c1	-6.9	2.4	-12.5	1.5	-4.3	-2.9
COc1ccc2c3c(n(C)c2c1)[C@@H](CO)N(C(=O)C1CCC1)CC31CN(C(=O)CN(C)C)C1	-6.0	8.5	6.3	2.4	15.0*	nt
COC(=O)C1=C(C)N(Cc2ccccc2C(F)(F)F)C(=NCc2ccc3c(c2)OCO3)NC1c1ccccc1 (stereo not given)	11.6	3.8	8.8	-42.1	16.5*	nt
COc1cc(NC(=O)c2cc3cccc(OC)c3o2)cc(C(=O)Nc2cccc(C(F)(F)F)c2)c1	29.3	91.7*	21.9	6.8	nt	nt
COc1cccc(CN2[C@@H](CO)[C@@H](c3ccccc3)C23CN(C(=O)C2CCOCC2)C3)c1	0.3	nt	-3.4	1.7	-0.7	-6.5
Cc1ccc(NC(=O)c2ncn(CCCN3CCN(c4ccccn4)CC3)n2)cc1C	-2.7	5.0	4.6	-22.2*	-3.2	2.0
